# Screening data from PubChem.
# An excerpt weighted towards active compounds, which were near 0.99% of everything screened.
# RECQ1 inh-1: qHTS Assay for Inhibitors of RecQ-Like Dna Helicase 1 (RECQ1) | actives 0.54% (n = 240,000) | Potency, µM (doses to about 57.3 µM), hits mostly inhibitors | RECQ1 DNA unwinding, red fluorescence kinetic read | ATP-dependent DNA helicase Q1 (Homo sapiens), P46063; note: nearly all actives have a fitted effect of over 30% in size
# Target sequence (P46063 whole entry, looked up): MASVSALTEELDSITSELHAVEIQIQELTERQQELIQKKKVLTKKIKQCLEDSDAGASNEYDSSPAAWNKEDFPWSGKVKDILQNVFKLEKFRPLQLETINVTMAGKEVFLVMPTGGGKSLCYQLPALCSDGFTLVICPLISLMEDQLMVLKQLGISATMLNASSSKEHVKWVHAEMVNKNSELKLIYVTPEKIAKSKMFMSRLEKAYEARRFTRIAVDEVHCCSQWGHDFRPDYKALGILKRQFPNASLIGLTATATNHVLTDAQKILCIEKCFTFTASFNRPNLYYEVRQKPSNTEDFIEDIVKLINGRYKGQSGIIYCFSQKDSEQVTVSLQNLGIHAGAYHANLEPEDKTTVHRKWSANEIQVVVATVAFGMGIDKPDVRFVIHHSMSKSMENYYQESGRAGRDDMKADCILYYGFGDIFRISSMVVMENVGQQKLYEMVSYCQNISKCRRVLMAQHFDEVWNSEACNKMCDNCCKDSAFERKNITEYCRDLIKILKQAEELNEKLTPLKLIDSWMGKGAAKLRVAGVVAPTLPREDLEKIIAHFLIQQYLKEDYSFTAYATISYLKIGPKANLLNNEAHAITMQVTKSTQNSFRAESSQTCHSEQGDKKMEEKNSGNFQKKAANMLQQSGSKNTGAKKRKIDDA
#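 50 nM RECQ1T1 preincubated 15 min with compound in Tris pH 8.0 buffer with MgCl2, DTT, Tween-20 and 2.5 ug/ml poly(dI-dC); started with 200 nM TAMRA/BHQ-2 forked duplex and 2 mM ATP. Unwinding read as fluorescence (525/598 nm), two reads 2 h apart.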
# WRN inhibitor: qHTS for Inhibitors of WRN Helicase; Bifunctional 3'-5' exonuclease/ATP-dependent helicase WRN (Homo sapiens), Q14191; WRN helicase unwinding, fluorescent forked duplex, kinetic; Potency, µM (series often up to 114 µM), most hits filed as inhibitors; actives 0.46% (n = 360,000); note: nearly all actives have a fitted effect of over 55% in size
#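 Kinetic red-fluorescence monitoring (525/598 nm) tracks WRN helicase activity after 100 nM fluorophore-quencher forked duplex and 2 mM ATP are added to 20 nM enzyme pretreated 15 min at room temperature with compound.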
# L3MBTL1 inh-1: qHTS Assay for the Inhibitors of L3MBTL1; Lethal(3)malignant brain tumor-like protein 1 (Homo sapiens), Q9Y468; AlphaScreen L3MBTL1–H3K9me1 peptide binding; Potency, µM (series often up to 57.1 µM), actives largely listed as inhibitors; actives 0.66% (n = 230,000); note: nearly all actives have a fitted effect of over 60% in size
#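 Displacement of a biotinylated histone H3(1-15) peptide monomethylated at Lys9 (75 nM) from L3MBTL1 (50 nM) was measured by AlphaScreen after a 30 min room-temperature compound incubation; cefsulodin titration served as intraplate control.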
# FEN1 inh-1: qHTS Assay for the Inhibitors of Human Flap endonuclease 1 (FEN1); P39748; Recombinant FEN1 flap cleavage, fluorescence, 15 min; Potency, µM (series often up to 114 µM), actives largely listed as inhibitors; actives 0.35% (n = 390,000); note: nearly all actives have a fitted effect of over 65% in size
#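 Recombinant FEN1 (10 nM) was preincubated with pin-transferred compounds for 15 min at room temperature, then flap DNA substrate (50 nM final) was added. Plates were read at 0 and 15 min, and normalized concentration–response data were fitted to a four-parameter Hill equation.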
# BLM helicase inh: qHTS Assay for Inhibitors of Bloom's syndrome helicase (BLM). actives 0.2% (n = 350,000). Potency, µM (top dose mostly 56.1 µM), actives largely listed as inhibitors. RecQ-like DNA helicase BLM (Homo sapiens), P54132. recombinant BLM DNA unwinding, fluorescence dequenching; note: nearly all actives have a fitted effect of over 35% in size
# RECQ1 inh conf: Confirmation qHTS Assay for Inhibitors of RecQ-Like Dna Helicase 1 (RECQ1) | shares compounds with RECQ1 inh-1 | RECQ1 helicase DNA unwinding, fluorescence | Potency, µM (series often up to 229 µM), most hits filed as inhibitors | actives 28% (n = 610) | AID 2708, 2010; note: nearly all actives have a fitted effect of over 45% in size
# ADP FP counter: Counterscreen for RECQ1 Inhibitors: ADP Fluorescence Polarization Displacement Assay. shares compounds with RECQ1 inh-1. ADP fluorescence polarization displacement counterscreen. Potency, µM (doses to about 228 µM), usual class: inhibitors. actives 27% (n = 530). AID 2711, 2010; note: nearly all actives have a fitted effect of over 45% in size
# RECQ1 inh-2: Confirmation qHTS Assay for Inhibitors of RecQ-Like Dna Helicase 1 (RECQ1) - Round 2 Cherry Picks; shares compounds with RECQ1 inh-1; recombinant RECQ1 DNA unwinding, red fluorescence; Potency, µM (titrated, usually from 119 µM), hits mostly inhibitors; actives 15% (n = 1,100); AID 504841, 2011; note: nearly all actives have a fitted effect of over 50% in size
# L3MBTL1 inh-2: qHTS Assay for the Inhibitors of L3MBTL1: Hit Validation. shares compounds with L3MBTL1 inh-1. L3MBTL1 methyl-lysine binding inhibition, biochemical qHTS. Potency, µM, hits mostly inhibitors. AID 540279, 2011. actives 91% (n = 500); note: nearly all actives have a fitted effect of over 70% in size
# AlphaScreen ctr2: qHTS Assay for the Inhibitors of L3MBTL1: Hit Validationin AlphaScreen Counterscreen. 500 tested, under 10 active. Potency, µM (highest dose often 57.1 µM), most hits filed as inhibitors. shares compounds with L3MBTL1 inh-1. AlphaScreen counterscreen, signal inhibition
# FEN1 inh-2: qHTS Assay for the Inhibitors of FEN1: Confirmatory Assay for Cherry-picked Compounds. Potency, µM, most hits filed as inhibitors. actives 79% (n = 880). FEN1 flap cleavage, TAMRA/BHQ2 fluorogenic DNA substrate. shares compounds with FEN1 inh-1. AID 720498, 2013; note: nearly all actives have a fitted effect of over 60% in size
# A number is an active result; 0 = inactive; ? = inconclusive; - = not tested or not shown; ! = not confirmed by another sample; [ ] = another dose, or the depositor's remark. Calls come from the whole dose curve; as a rule, active = well fitted curve in the direction sought with a large enough effect; inconclusive = small, poorly fitted or top-dose-only effect, or another doubt; inactive = no such curve, though single readings can be large; an effect the other way counts as inactive or inconclusive.
SMILES,RECQ1 inh-1,WRN inhibitor,L3MBTL1 inh-1,FEN1 inh-1,BLM helicase inh,RECQ1 inh conf,ADP FP counter,RECQ1 inh-2,FEN1 inh-2,others
COc1ccc2c(CC(=O)NCc3ccc4c(c3)OCO4)coc2c1,0,?,25.1µM,0,0,-,-,-,-,L3MBTL1 inh-2=26.7;AlphaScreen ctr2=0
Cc1cccc(NC(=O)/C(=C\c2ccc([N+](=O)[O-])o2)NC(=O)c2ccc(Cl)cc2)c1,0,0[11.6 µM],28µM,0,0,-,-,-,-,L3MBTL1 inh-2=13;AlphaScreen ctr2=0
COc1cc2c(cc1OC)C1=NC(=O)CN1C(SCc1ccc(C)cc1)=N2,0,0,0,0,0,-,-,-,-,
O=C(NC(Cc1c[nH]c2ccccc12)C(=O)O)/C(=C/c1ccc2c(c1)OCO2)NC(=O)c1ccccc1 (centres undefined),0,0,-,0,0,0,?,-,-,
COc1ccc(C(=O)OCc2c(-c3cccc(OC)c3)ncc3ccccc23)cc1,-,0,0,0,-,-,-,-,-,
Cc1nc(C)c(C(=O)Nc2ncc([N+](=O)[O-])s2)o1,?,?,39.8µM,0,0,-,-,?,-,L3MBTL1 inh-2=5.32;AlphaScreen ctr2=0
C=C1c2cccc(O)c2C(O)=C2C(=O)[C@]3(O)C(O)=C(C(N)=O)C(=O)[C@@H](N(C)C)[C@@H]3[C@@H](O)[C@H]12,7.94µM,?,0.891µM,?,0,?,7.08µM,0,33.8,
COC(=O)c1cc(O)cc(OC)c1Oc1cc(C)cc(O)c1C(=O)O,22.4µM,20µM,-,50.1µM,8.91µM,-,-,5.01µM,75.7,
O=C1CSC(=S)N1/N=C/c1c(F)cccc1F,-,0,-,0,0,-,-,-,-,
Cc1ccc(N2C(=O)c3ccccc3C2C(=O)c2ccc(O)cc2O)cc1 (centres undefined),14.1µM,?,4.47µM,39.8µM,0,0,0,0,33.8,
CCN(CC)CCCNc1nc(-c2ccccc2)nc2ccccc12,0,0,0,0,0,-,-,-,-,
O=c1c2c3c(sc2[nH]c(=S)n1Cc1ccco1)CCC3,12.6µM,?,25.1µM,?,0,44.7µM,?,-,-,L3MBTL1 inh-2=10.6;AlphaScreen ctr2=0
CC1=NOC(=O)/C1=C\c1ccc(-c2ccc(Br)cc2)o1,0,?,-,?,0,-,-,-,-,
O=C(O)c1cc(O)c2c(c1)C(=O)c1cccc(O)c1C2=O,3.16µM!,26.7µM,?,?,35.5µM!,126µM,7.94µM,-,4.26,
COc1ccc(CCNC(=O)C23CCC(C)(C(=O)C2Br)C3(C)C)cc1OC (centres undefined),0,0,0,0,0,-,-,-,-,
Cc1ccc(C)c(OCCCN2CCCC2)c1,0,0,?,0,0,-,-,-,-,
O=C(/C=C/Nc1cccc(O)c1)c1ccccc1,0,0,0,0,0,-,-,-,-,
N#Cc1c(-c2ccco2)cc(-c2ccccc2)[nH]c1=O,22.4µM,0[11.6 µM],-,0,?,?,?,-,75.7,
Cc1ccc(C(C)C)cc1OCCCCN1CCCC1,0,0,28µM,0,0,-,-,-,-,L3MBTL1 inh-2=19;AlphaScreen ctr2=0
CCOc1ccc(C(=O)NCC(=O)NCC(c2ccc(OC)cc2)N2CCCC2)cc1 (centres undefined),-,0,0,0,-,-,-,-,-,
COc1ccc(C(=O)Oc2cc(N)n(S(=O)(=O)c3ccccc3)n2)cc1,0,0,0,0,0,-,-,-,-,
Nc1cc2c(cc1[N+](=O)[O-])OCO2,0,0,31.6µM,0,0,-,-,-,-,L3MBTL1 inh-2=8.44;AlphaScreen ctr2=0
Nc1ncnc2oc(-c3ccco3)c(-c3ccco3)c12,10µM,?,25.1µM,35.5µM,15.8µM,50.1µM,39.8µM,0,60.1,
COc1ccccc1N1CCN(CCCCCCOc2ccc(F)cc2)CC1,0,0,0,0,0,-,-,-,-,
Cc1c(Cl)cccc1NS(=O)(=O)c1ccc2c(c1)C1C=CCC1C(c1ccc(C(=O)O)cc1)N2 (centres undefined),28.2µM,31.6µM,7.94µM,25.1µM,?,-,-,?,60.1,
CCCN(C(=O)c1cccc(-n2cccc2)c1)c1c(N)n(Cc2ccccc2)c(=O)[nH]c1=O,-,50.1µM,10µM,0,-,-,-,-,-,L3MBTL1 inh-2=4.74;AlphaScreen ctr2=0
